Among all 69,000 compounds or so, about 8,600 (12%) showed an effect of 50% or more. The list comes from a sample in which strong results are over-represented; it also holds similar structures and randomly drawn compounds.

INHIBITION data for 57 compounds are collected here from ChEMBL document CHEMBL4513216, “Probing the Open Global Health Chemical Diversity Library for Multistage-Active Starting Points for Next-Generation Antimalarials” (ACS Infect Dis, 2020).

The test relates to Plasmodium berghei. The test is described as follows: Screen against P. berghei liver stage (PbLuc), transformed with Luciferase, at 10uM. Format: functional, HepG2. The note with it: tested at 10 uM.
With `CS(=O)(=O)c1ccc(Cl)c(NC(=O)NCCC2=CCCCC2)c1`, the INHIBITION is listed as 0.818%.
Consider `CN(C)C(=O)c1nnn(-c2ccc(Br)cc2)n1`, for which the INHIBITION is on record as 28.4%.
Regarding `CCNC(=O)[C@@H]1CCCN1[C@@H](C(=O)NC)C1CC1`, the INHIBITION was 51.9%.
Consider `COc1ccc(F)cc1CN1CCCC(c2cc(C(N)=O)[nH]n2)C1` (configuration not stated), for which the INHIBITION is listed as -2.42%.
Take `CSCCC(=O)N1CCCC1c1ccsc1` (configuration not stated): the INHIBITION came out at 1.81%.
For `CCn1c(C2CCNCC2)nn(CCn2cncn2)c1=O` the value was 32%.
The value for `Cc1cc(C)c2nc(C)c(C(=O)N3CCC(CCN(C)C)CC3)cc2c1` was 36.8%; that for `CCN1CC2(CCC1=O)CCN(C(=O)c1ccc(C)cc1O)CC2` was 18.6%; that for `CC1CN(CCOc2ccccc2C#N)CCN1Cc1nccn1C` (configuration not stated) was 14.1%.
The value for `O=C(c1cc(-n2cccn2)ccn1)N1CCOc2ncccc21` was 30.5%; that for `CCc1ccc(C(=O)N2C[C@@H]3COC[C@@H](C(=O)NC)[C@@H]3C2)cc1` was 6.83%; that for `CC(=O)N1CCC(C)(c2cc(C(=O)NCC(C)(C)C)nc(C)n2)CC1` was 37.9%.
On to `O=c1ccc2c(n1Cc1cccnc1)CCC(NCc1cccnc1)C2` (configuration not stated), for which the INHIBITION is given as -2.03%.
The value for `O=C1CC(c2ccc3c(c2)OCO3)c2cn[nH]c2N1` (configuration not stated) was 6%.
As to `CC(C)N1CCC(c2nccnc2Nc2cnccn2)CC1`, the INHIBITION is on record as 23.9%.
The value for `CN1CCC(Cc2cc(Nc3ccccn3)ncn2)CC1` was -14.1%.
Take `Cc1ccccc1CNC(=O)N1C[C@@H]2C[C@H](C(=O)N3CCCC3)[C@H](C1)O2`: the INHIBITION was determined as -16.9%.
Turning to `Cc1nc(Nc2ccccn2)cc(N2CCN(S(C)(=O)=O)CC2)n1`, the INHIBITION amounted to 53.2%.
In the case of `O=C(NCC1CCCCC1)N1C[C@@H]2C[C@H](C(=O)N3CCCC3)[C@H](C1)O2`, the INHIBITION is 48.2%.
With `CC(C)Nc1nc2c(c(N(C)C)n1)CCN(Cc1nccn1C)CC2`, the INHIBITION is 21.7%.
As for `O=C(NCC1CCCCC1)N1C[C@@H]2C[C@H](C(=O)N3CCOCC3)[C@H](C1)O2`, the INHIBITION stood at 22.2%.
With `Cc1ccccc1C1(C(=O)NCCN2CCCC2)CCOCC1`, the INHIBITION is reported as 44.8%.
Regarding `COC1CN(C(=O)NC2CCCC2)CCC(=O)N(C)c2ccccc21` (configuration not stated), the INHIBITION was determined as 56.3%.
For `O=C(NCCCN1CCCC1=O)c1ccc(-n2ccc3ccccc32)s1`, the INHIBITION amounted to -45.5%.
As for `CN(C)C[C@@H]1CN(C2CCN(c3ccc(Cl)cc3)CC2)C[C@@H]1CO`, the INHIBITION is given as -86.5%.
As for `CC(=O)N1CCC(c2cnc(NC3CCOCC3)cn2)CC1`, the INHIBITION was -20.6%.
As for `O=C(C[C@@H]1COC[C@H]2CN(Cc3ccccn3)C[C@@H]12)N1CCOCC1`, the INHIBITION is 33%.
Regarding `CC1CN(c2cc(CNCc3cccc4c3OCCO4)ccn2)CCO1` (configuration not stated), the INHIBITION is reported as -26.2%.
For the compound `COCCN1CC(C(=O)NCc2cccnc2-n2cccn2)CC1=O` (configuration not stated), the INHIBITION is recorded as -29.8%.
On to `CCS(=O)(=O)N1CCN(C(=O)C(C)C)CC2(CC(=O)N(C)C2)C1` (configuration not stated), for which the INHIBITION is listed as 45.8%.
As to `O=C(Cn1cccn1)N(CCO)CCSc1ccc(Cl)cc1`, the INHIBITION turned out to be 24.7%.
As to `CN1CCN(Cc2ccccc2CNC(=O)c2ccc(Cl)cc2F)CC1`, the INHIBITION was determined as 55.4%.
Consider `COCc1n[nH]/c(=N\C(=O)c2c3c(nc4onc(C)c24)CCC3)s1`, for which the INHIBITION is 10.7%.
For `CCCn1nc(C)c(-c2cncn2CCN(C)C2CCCC2)c1C`, the INHIBITION was -0.232%.
Take `CCN(c1ccsc1C(=O)N1CCCCC1)S(=O)(=O)c1ccccc1`: the INHIBITION turned out to be -10.8%.
In the case of `CN(C)Cc1nc2c(o1)CN(C(=O)c1ccncc1F)C2`, the INHIBITION was 24.9%.
With `Cc1noc(C)c1CNC(C(=O)N1CCOCC1)C(C)C` (configuration not stated), the INHIBITION is 22.2%.
Consider `COCc1cc(NCCc2ccccn2)n2nccc2n1`, for which the INHIBITION was 26.6%.
Take `CN1CC(c2cc(O)nc(NCc3ccc(Cl)cc3)n2)CC1=O` (configuration not stated): the INHIBITION stood at -17.7%.
On to `COC[C@@]12CCO[C@@H]1CCN(C(=O)C1CC(F)(F)C1)C2`, for which the INHIBITION is 94.6%.
For `CN(C)CCC(Nc1nc(N)nc2c1CCNCC2)c1ccccc1` (configuration not stated), the INHIBITION turned out to be 68.5%.
Consider `CC(C)c1noc(-c2ccc(-n3cnc(C(=O)O)c3)nc2)n1`, for which the INHIBITION is reported as 2.49%.
Regarding `CNc1ccnc(NCCC(=O)Nc2ccccc2C)n1`, the INHIBITION is 28.4%.
For `c1ccc(N2CCCC3(CCN(Cc4ccsc4)C3)C2)nc1` (configuration not stated) the value was 37.1%.
For `Cc1cc(C)n(C2CN(c3nc(N)nc4c3CCCC4)C2)n1` the value was 34.1%.
Regarding `COCCNC(=O)Cn1c(-c2ccc(Cl)cc2)nc(C)c(CCO)c1=O`, the INHIBITION stood at 2.29%.
Consider `CCc1nnsc1C(=O)N1CCCC(n2nc(C)nc2C)C1` (configuration not stated), for which the INHIBITION was -10.75%.
For the compound `CNC(=O)c1cccc(CNC(C)c2cc(C)ccc2OC(F)F)c1` (configuration not stated), the INHIBITION came to 51.5%.
The value for `Cn1ccc(-c2cc(C(=O)N3CCCCC3)c3ccccn23)n1` was 49.4%.
For `CCCN(Cc1ccc(C#N)cc1)Cc1nnsc1Cl` the value was 52%.
Take `COc1ccccc1CNc1ccc2nncn2n1`: the INHIBITION was determined as -33.8%.
Consider `Cc1cc(NC(=O)CCn2cncn2)no1`, for which the INHIBITION came to 44.3%.
With `CC(c1nc(C2CC2)no1)N1CCc2c(ncn2C)C1` (configuration not stated), the INHIBITION was found to be 56%.
For `O=C(NCc1ccnc(OCC(F)(F)F)c1)NCC1CCCO1` (configuration not stated) the value was -20.3%; for `CNc1nc2c(s1)C(c1c(Cl)cccc1Cl)CC(=O)N2` (configuration not stated), 15%.
On to `O=C(c1cnccn1)N1CCCC2(CCN(c3ncccn3)C2)C1` (configuration not stated), for which the INHIBITION is 9.63%.
As to `O=C1CC2(CCN(C(=O)c3cccc(Cl)c3)CC2)CN1`, the INHIBITION stood at 55.7%.
